Test systems include RPMI-8226 leukemia; OVCAR-8 ovarian; OVCAR-5 ovarian; OVCAR-4 ovarian; SK-OV-3 ovarian; IGROV1 ovarian; OVCAR-3 ovarian; HS 578T breast; NCI/ADR-RES ovarian; T-47D breast.
Common to all, as to test: NCI-60 one-dose screen, 48 h (100 = growth as untreated, 0 = no growth, -100 = all killed)
What all share (conditions): 10 µM unless noted

This is part of a sample that, as a whole, favours compounds with a hit. Of some 83,000 tested, about 20% had one in any assay.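 In brief: 96-well plates, 48 h treatment, single concentration, percent growth endpoint.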 Values without a mark were called inactive. Activity calls are given as the source filed them. How the source made its calls: active means growth percent below 10; inactive means the rest.

Consider `CC1(C)Cc2c(Br)c(Br)c(Br)c(OCC(O)CN3CCOCC3)c2O1` (stereo not given), for which the growth was 20.8% in the test with RPMI-8226 leukemia; 88.9% in the test with OVCAR-8 ovarian; 99.7% in the test with OVCAR-5 ovarian; 99.5% in the test with OVCAR-4 ovarian; 110% with SK-OV-3 ovarian; -83.4% (active) in the test on IGROV1 ovarian. The growth in the test with OVCAR-3 ovarian was 57%; with HS 578T breast, 98.1%; in the test with NCI/ADR-RES ovarian it was 81.2%; in the test on T-47D breast it was 108%.
With `COc1cc(C2=NN(c3ccccc3)C(c3cccc(Nc4ccnc5cc(C(F)(F)F)ccc45)c3)C2)cc(OC)c1OC` (stereo not given), the growth in the test with RPMI-8226 leukemia was 65.1%; in the test with OVCAR-8 ovarian it was 91.7%; in the test with OVCAR-5 ovarian, 104%; with OVCAR-4 ovarian, 91%; with SK-OV-3 ovarian, 94.7%; with IGROV1 ovarian, 77.9%. The growth with OVCAR-3 ovarian was 88.1%; with HS 578T breast it was 99%; with NCI/ADR-RES ovarian, 80.9%; with T-47D breast, 76.5%.
With `O=C(CCCCCCCCC(=O)Nc1cccc(C2=NCCN2)c1)Nc1cccc(C2=NCCN2)c1`, the growth in the test with RPMI-8226 leukemia is 78.6%; with OVCAR-8 ovarian it was 107%; in the test with OVCAR-5 ovarian, 109%; with OVCAR-4 ovarian it was 102%; with SK-OV-3 ovarian, 113%; in the test on IGROV1 ovarian it was 104%. The growth was 112% in the test on OVCAR-3 ovarian, 113% in the test on HS 578T breast, 104% in the test with NCI/ADR-RES ovarian and 81% in the test on T-47D breast.
As to `COc1cc2nc3c(=O)n(CCN(C)C)cnn3c(=O)c2cc1OC`, the growth is 121% with RPMI-8226 leukemia; 111% in the test with OVCAR-8 ovarian; 99% in the test with OVCAR-5 ovarian; 101% with OVCAR-4 ovarian; 104% in the test with SK-OV-3 ovarian; 100% in the test on IGROV1 ovarian. Further, the growth in the test with OVCAR-3 ovarian is 103%; in the test on HS 578T breast, 92.8%; in the test on NCI/ADR-RES ovarian, 98.3%; in the test on T-47D breast it was 112%.
In the case of `O=C1CCC23OC(C(O)c4ccccc4N12)C1C(Br)=NOC13` (stereo not given), the growth with RPMI-8226 leukemia is 98.7%; with OVCAR-8 ovarian, 103%; with OVCAR-5 ovarian, 97.7%; with OVCAR-4 ovarian, 95.4%; in the test with SK-OV-3 ovarian it was 99%; with IGROV1 ovarian, 106%. The growth with OVCAR-3 ovarian was 105%; in the test with HS 578T breast, 106%; in the test on NCI/ADR-RES ovarian, 106%; with T-47D breast it was 102%.
As to `C=C1C(=O)O[C@H]2[C@H]1CC/C(COC(=O)n1ccnc1)=C\CC[C@@]1(C)O[C@@H]21`, the growth with RPMI-8226 leukemia is 85.3%; in the test with OVCAR-8 ovarian, 99.8%; in the test with OVCAR-5 ovarian, 117%; in the test with OVCAR-4 ovarian it was 103%; with SK-OV-3 ovarian, 102%; in the test with IGROV1 ovarian it was 77.7%. Further, the growth with OVCAR-3 ovarian was 57%; in the test with HS 578T breast, 99.2%; in the test on NCI/ADR-RES ovarian, 102%; with T-47D breast it was 78.2%.
Regarding `COc1cc(/C=C/C(=O)/C=C/c2cc3ccc(Cl)cc3[nH]c2=O)ccc1O`, the growth with RPMI-8226 leukemia is 4.64% (active); in the test with OVCAR-8 ovarian, 6.97% (active); in the test with OVCAR-5 ovarian it was 103%; with OVCAR-4 ovarian, 68%; with SK-OV-3 ovarian, 105%; with IGROV1 ovarian it was 40.7%. Besides, the growth is 42.4% in the test on OVCAR-3 ovarian, 73.8% with HS 578T breast, 41% in the test on NCI/ADR-RES ovarian and 88.8% in the test on T-47D breast.
As to `CC[C@H](Nc1ncnc2nc[nH]c12)c1nc2cccc(CC(=O)c3ccc(C(=O)NO)cc3)c2c(=O)n1-c1ccccc1`, the growth with RPMI-8226 leukemia is 45.1%; with OVCAR-8 ovarian, 81.3%; in the test with OVCAR-5 ovarian, 97.9%; in the test with OVCAR-4 ovarian, 78.3%; in the test on SK-OV-3 ovarian it was 98.8%; with IGROV1 ovarian, 89.1%. Besides, the growth in the test with OVCAR-3 ovarian was 76.9%; in the test on HS 578T breast it was 72%; in the test with NCI/ADR-RES ovarian, 94%; in the test with T-47D breast, 50.7%.
For `CCOc1ccccc1C(=O)/C=C/c1cc2ccccc2[nH]c1=O`, the growth in the test with RPMI-8226 leukemia was -12.1% (active); in the test on OVCAR-8 ovarian it was 7.43% (active); in the test with OVCAR-5 ovarian, 5.93% (active); in the test with OVCAR-4 ovarian it was 32.3%; in the test with SK-OV-3 ovarian, 18.8%; in the test on IGROV1 ovarian, 1.32% (active). The growth in the test on OVCAR-3 ovarian was -30.7% (active); in the test with HS 578T breast it was 60.1%; in the test on NCI/ADR-RES ovarian, -4.24% (active); in the test with T-47D breast, 4.65% (active).
In the case of `CC(C)(C)c1ccc(O)c(Cc2cc(C(C)(C)C)ccc2O)c1`, the growth with RPMI-8226 leukemia is 47.7%; in the test on OVCAR-8 ovarian, 90.3%; in the test with OVCAR-5 ovarian, 120%; in the test on OVCAR-4 ovarian, 95.6%; in the test on SK-OV-3 ovarian, 102%; in the test with IGROV1 ovarian it was 101%. For the same molecule, the growth is 103% with OVCAR-3 ovarian, 93.3% in the test on HS 578T breast, 100% in the test on NCI/ADR-RES ovarian and 78.6% in the test on T-47D breast.
In the case of `CN(C)C(CNc1oc(-c2cccc3ccccc23)nc1C#N)c1ccco1` (stereo not given), the growth with RPMI-8226 leukemia is 87.8%; in the test with OVCAR-8 ovarian it was 96.4%; with OVCAR-5 ovarian, 94.6%; with OVCAR-4 ovarian it was 83.2%; in the test on SK-OV-3 ovarian it was 104%; in the test with IGROV1 ovarian, 95.7%. In addition, the growth in the test on OVCAR-3 ovarian is 96.2%; in the test with HS 578T breast it was 89.6%; in the test on NCI/ADR-RES ovarian it was 94.8%; in the test with T-47D breast, 72%.
For the molecule `CC(=O)O[C@@H]1C[C@]2(C)[C@H]3[C@H](O)C[C@@H]4C5=CC(C)(C)CC[C@]5(C)CC[C@@]4(C)[C@]3(C)CC[C@H]2C(C)(C)[C@H]1O`, the growth in the test with RPMI-8226 leukemia is 124%; in the test with OVCAR-8 ovarian, 104%; in the test with OVCAR-5 ovarian, 106%; in the test on OVCAR-4 ovarian it was 106%; with SK-OV-3 ovarian, 107%; in the test with IGROV1 ovarian, 106%. In addition, the growth in the test on OVCAR-3 ovarian was 101%; in the test with HS 578T breast it was 99.1%; in the test with NCI/ADR-RES ovarian it was 104%; in the test with T-47D breast it was 82.3%.
Take `COc1ccc2[nH]c3nc4cnccc4cc3c2c1`: the growth with RPMI-8226 leukemia was 101%; in the test with OVCAR-8 ovarian it was 97%; in the test with OVCAR-5 ovarian, 128%; in the test on OVCAR-4 ovarian, 101%; with SK-OV-3 ovarian, 95.3%; in the test with IGROV1 ovarian it was 89.3%. Also, the growth was 104% with OVCAR-3 ovarian, 110% with HS 578T breast, 104% in the test with NCI/ADR-RES ovarian and 94.6% with T-47D breast.

The values above are taken from PubChem BioAssay (NCI).
